Test results published in PubChem BioAssay (NCI).
About 79,000 compounds went through this panel and 15% of them were active in at least one assay; those are over-represented in the sample as a whole. Activity calls are given as the source filed them. Rule as the data show it: active = growth inhibition above about 70%; inactive = the rest.

What was measured:
[1] = NCI Yeast Anticancer Drug Screen. Data for the rad52 strain (AID 147);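 also: 0% = growth of vehicle-treated control cultures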; details: S. cerevisiae rad52 mutant growth inhibition, stronger effect = higher value
In short: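 Inhibition of yeast growth, referenced to vehicle controls, was the measured output for a strain with defective DNA damage repair.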

[2] = NCI Yeast Anticancer Drug Screen. Data for the wt1 strain (AID 149);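 also: 0% = growth of vehicle-treated wt1 cultures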; details: S. cerevisiae wt1 strain (SPY 50644) growth inhibition, stronger effect = higher value
In short: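 Readout: yeast growth inhibition, normalised to vehicle controls, in the wt1 strain exposed to test compounds.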

[3] = NCI Yeast Anticancer Drug Screen. Data for the rad50EPP+ strain (AID 151);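 also: 0% = growth of vehicle-treated control cultures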; details: S. cerevisiae rad50 mutant strain, stronger effect = higher value
In short: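 Genetically defined yeast (rad50EPP+, DNA damage repair alteration) is grown with compound, and inhibition of growth is expressed relative to vehicle-treated controls.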

[4] = NCI Yeast Anticancer Drug Screen. Data for the mgt1 strain (AID 153); details: S. cerevisiae mgt1 mutant growth inhibition, stronger effect = higher value
In short: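 In the mgt1 strain, test compounds were added and growth inhibition was determined relative to vehicle-treated controls.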

[5] = NCI Yeast Anticancer Drug Screen. Data for the rad50 strain (AID 155);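 also: 0% = growth of vehicle-only cultures of the same strain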; details: S. cerevisiae rad50 strain growth inhibition, stronger effect = higher value
In short: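 Compounds were tested on a yeast strain with an engineered DNA damage repair alteration; the reported value is growth inhibition normalised to vehicle treatment.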

[6] = NCI Yeast Anticancer Drug Screen. Data for the mec2-1 strain (AID 157); details: S. cerevisiae mec2-1 strain, stronger effect = higher value
In short: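 Each compound was tested on mec2-1 yeast, a strain altered in DNA damage repair or cell cycle control. Growth inhibition is reported relative to vehicle.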

[7] = NCI Yeast Anticancer Drug Screen. Data for the rad14 strain (AID 159);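 also: 0% = growth of vehicle-treated control cultures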; details: S. cerevisiae rad14 strain growth inhibition, stronger effect = higher value
In short: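 Compound-treated yeast with a defined DNA-repair lesion; growth inhibition normalised to vehicle-treated cultures.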

[8] = NCI Yeast Anticancer Drug Screen. Data for the sgs1 mgt1 strain (AID 161);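 also: 0% = growth of cultures given vehicle only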; details: S. cerevisiae sgs1 mgt1 strain, stronger effect = higher value
In short: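 Genetically altered yeast, compound exposure, growth inhibition relative to vehicle.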

[9] = NCI Yeast Anticancer Drug Screen. Data for the CLN2oe strain (AID 163);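 also: 0% = growth of vehicle-only control cultures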; details: S. cerevisiae CLN2oe strain, stronger effect = higher value
In short: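 First, the altered yeast strain was treated with each compound; second, its growth was measured; finally, inhibition was derived by comparison with vehicle controls.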

[10] = NCI Yeast Anticancer Drug Screen. Data for the cln2 rad14 strain (AID 165);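 also: 0% = growth equal to vehicle treated cultures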; details: S. cerevisiae cln2 rad14 strain, stronger effect = higher value
In short: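 Test compounds were added to cln2 rad14 yeast cultures; inhibition of growth was then determined by comparison with vehicle treatment.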

[11] = NCI Yeast Anticancer Drug Screen. Data for the bub3 strain (AID 167); details: S. cerevisiae bub3 mutant strain, stronger effect = higher value
In short: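 Growth of a checkpoint-deficient yeast mutant is measured after compound exposure. Values represent inhibition relative to vehicle.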

[12] = NCI Yeast Anticancer Drug Screen. Data for the wt2 strain (AID 169);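 also: 0% = growth of vehicle-treated yeast cultures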; details: S. cerevisiae wt2 strain growth inhibition, stronger effect = higher value
In short: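 The panel's yeast strains carry defined changes in DNA repair or cell cycle genes. Each strain is grown with compound, and growth loss is scored relative to vehicle.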

[13] = NCI Yeast Anticancer Drug Screen. Data for the mlh1 strain (AID 171);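 also: 0% = growth of vehicle-treated control cultures of the same strain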; details: S. cerevisiae mlh1 strain growth inhibition, stronger effect = higher value
In short: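 Inhibition values reflect reduced yeast growth in the presence of compound, referenced to vehicle controls, using a strain chosen for its alteration in DNA repair or cell cycle control.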

[14] = NCI Yeast Anticancer Drug Screen. Data for the sgs1 strain (AID 173);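 also: 0% = growth of vehicle-only control cultures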; details: S. cerevisiae sgs1 mutant, stronger effect = higher value
In short: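 Vehicle-treated cultures served as reference for growth inhibition of a yeast strain altered in DNA damage repair or cell cycle control after compound exposure.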

[15] = NCI Yeast Anticancer Drug Screen. Data for the mlh1 rad18 strain (AID 175); details: S. cerevisiae mlh1 rad18 strain growth inhibition, stronger effect = higher value
In short: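 Inhibition values reflect reduced growth of mutant yeast versus vehicle-treated controls following compound exposure; the mutations affect DNA damage repair.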

[16] = NCI Yeast Anticancer Drug Screen. Data for the rad18 strain (AID 177); details: S. cerevisiae rad18 mutant growth inhibition, stronger effect = higher value
In short: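 Steps: expose repair-mutant yeast to compound; measure growth; express as inhibition relative to vehicle control.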

[17] = at 5.0 µM (retest, dose inferred, filed as 0.5)
[18] = at 50.0 µM (retest, dose inferred, filed as 5.0)

Measured: growth inhibition

O=C1NC(=O)c2ccc([N+](=O)[O-])c3cccc1c23
inactive: [1]; at 1.2 µM 11% | [1]; at 3.7 µM 27% | [1]; at 11.0 µM 36% | [1]; at 33.0 µM 56% | [2]; at 1.2 µM -12% | [2]; at 3.7 µM 32% | [2]; at 11.0 µM 25% | [2]; at 33.0 µM 24% | [2]; at 100.0 µM 36% | [3]; at 1.2 µM 45% | [3]; at 3.7 µM 51% | [3]; at 11.0 µM 65% | [4]; at 1.2 µM 11% | [4]; at 3.7 µM 18% | [4]; at 11.0 µM 20% | [4]; at 33.0 µM 30% | [4]; at 100.0 µM 49% | [5]; at 1.2 µM 7% | [5]; at 3.7 µM 13% | [5]; [17] -15% | [5]; at 11.0 µM 20% | [5]; at 33.0 µM 47% | [5]; [18] 55% | [5]; at 50.0 µM 64.5% | [5]; at 100.0 µM 65% | [6]; at 1.2 µM 11% | [6]; at 3.7 µM 20% | [6]; [17] -36% | [6]; at 11.0 µM 20% | [6]; at 33.0 µM 35% | [6]; [18] 23% | [6]; at 50.0 µM 33.5% | [7]; at 1.2 µM -2% | [7]; at 3.7 µM 5% | [7]; at 11.0 µM 21% | [7]; at 33.0 µM 55% | [8]; [17] -8% | [8]; [18] 23% | [8]; at 50.0 µM 68.8% | [9]; at 1.2 µM -2% | [9]; at 3.7 µM -1% | [9]; at 11.0 µM 3% | [9]; at 33.0 µM 17% | [9]; at 100.0 µM 68% | [10]; [17] 24% | [10]; [18] 68% | [11]; at 1.2 µM 28% | [11]; at 3.7 µM 43% | [11]; [17] 2% | [11]; at 11.0 µM 39% | [11]; at 33.0 µM 55% | [11]; at 50.0 µM 51.9% | [11]; at 100.0 µM 67% | [12]; at 1.2 µM 21% | [12]; at 3.7 µM 12% | [12]; at 11.0 µM 29% | [12]; at 33.0 µM 43% | [12]; at 100.0 µM 62% | [13]; at 1.2 µM 32% | [13]; at 3.7 µM 28% | [13]; at 11.0 µM 41% | [13]; at 33.0 µM 65% | [14]; at 1.2 µM 41% | [14]; at 3.7 µM 51% | [14]; at 11.0 µM 66% | [15]; [17] 51% | [15]; at 50.0 µM 37.5% | [16]; at 1.2 µM 48%
active: [1]; at 100.0 µM 73% | [3]; at 33.0 µM 78% | [3]; at 100.0 µM 81% | [6]; at 100.0 µM 72% | [7]; at 100.0 µM 79% | [10]; at 50.0 µM 72.2% | [11]; [18] 79% | [13]; at 100.0 µM 75% | [14]; at 33.0 µM 78% | [14]; at 100.0 µM 74% | [15]; [18] 87% | [16]; at 3.7 µM 72% | [16]; at 11.0 µM 86% | [16]; at 33.0 µM 93% | [16]; at 100.0 µM 92%

CCc1nc2ccc(NCCN(C)C)c3c(=O)c4ccccc4n1c23
inactive: [1]; at 1.2 µM 12% | [1]; at 3.7 µM 39% | [1]; at 11.0 µM 60% | [2]; at 1.2 µM 25% | [2]; at 3.7 µM 29% | [2]; at 11.0 µM 31% | [2]; at 33.0 µM 22% | [2]; at 100.0 µM 22% | [3]; at 1.2 µM 14% | [3]; at 3.7 µM 26% | [3]; at 11.0 µM 39% | [3]; at 33.0 µM 57% | [4]; at 1.2 µM 37% | [4]; at 3.7 µM 38% | [4]; at 11.0 µM 29% | [4]; at 33.0 µM 23% | [4]; at 100.0 µM 40% | [5]; at 1.2 µM 46% | [5]; at 3.7 µM 49% | [5]; [17] 38% | [5]; at 50.0 µM 29.1% | [6]; at 1.2 µM 25% | [6]; at 3.7 µM 26% | [6]; [17] 4% | [6]; at 11.0 µM 11% | [6]; at 33.0 µM 24% | [6]; [18] 40% | [6]; at 50.0 µM 20.1% | [6]; at 100.0 µM 16% | [7]; at 1.2 µM 31% | [7]; at 3.7 µM 33% | [7]; at 11.0 µM 35% | [7]; at 33.0 µM 37% | [7]; at 100.0 µM 58% | [8]; [17] 3% | [8]; [18] 28% | [8]; at 50.0 µM 19.6% | [9]; at 1.2 µM 18% | [9]; at 3.7 µM 13% | [9]; at 11.0 µM 17% | [9]; at 33.0 µM 33% | [9]; at 100.0 µM 46% | [10]; [17] 14% | [10]; [18] 26% | [10]; at 50.0 µM 21.8% | [11]; at 1.2 µM 9% | [11]; at 3.7 µM 11% | [11]; [17] 4% | [11]; at 11.0 µM 5% | [11]; at 33.0 µM 3% | [11]; [18] 32% | [11]; at 50.0 µM -4.2% | [11]; at 100.0 µM 26% | [12]; at 1.2 µM -39% | [12]; at 3.7 µM -34% | [12]; at 11.0 µM -29% | [12]; at 33.0 µM -31% | [12]; at 100.0 µM 5% | [13]; at 1.2 µM 37% | [13]; at 3.7 µM 38% | [13]; at 11.0 µM 29% | [13]; at 33.0 µM 23% | [13]; at 100.0 µM 40% | [14]; at 1.2 µM 18% | [14]; at 3.7 µM 15% | [14]; at 11.0 µM 28% | [14]; at 33.0 µM 22% | [14]; at 100.0 µM 54% | [15]; [17] 14% | [15]; [18] 53% | [16]; at 1.2 µM 30% | [16]; at 3.7 µM 42% | [16]; at 11.0 µM 44% | [16]; at 33.0 µM 63%
active: [1]; at 33.0 µM 81% | [1]; at 100.0 µM 85% | [3]; at 100.0 µM 71% | [5]; at 11.0 µM 74% | [5]; at 33.0 µM 89% | [5]; [18] 86% | [5]; at 100.0 µM 91% | [15]; at 50.0 µM 83.8% | [16]; at 100.0 µM 80%
